JMJD2A Tudor = inhibitors of human JMJD2A Tudor domain | O75164 | Potency, µM (top dose mostly 114 µM), without a hit: top-dose activity change, negative = inhibition, usual class: inhibitors | AlphaScreen JMJD2A-Tudor / H3K4me3 peptide binding | hit rate 4.4% among 390,000; note: potency is the fitted concentration of half-maximal effect; % is set by controls: 0 for no effect and ±100 for the full control effect; nearly all actives have a fitted effect of over 50% in size
HP1b chromo inh = blocks HP1-beta chromodomain binding to methylated histone tails. P83916. AlphaScreen HP1-beta / biotin-H3K9me3 peptide binding. Potency, µM (highest dose often 114 µM), for inactives: at the highest dose activity change, negative = inhibition, usual class: inhibitors. hit rate 0.56% among 390,000. AID 540317; note: potency is the fitted concentration of half-maximal effect; nearly all actives have a fitted effect of over 70% in size
Target sequence (P83916 whole entry, looked up): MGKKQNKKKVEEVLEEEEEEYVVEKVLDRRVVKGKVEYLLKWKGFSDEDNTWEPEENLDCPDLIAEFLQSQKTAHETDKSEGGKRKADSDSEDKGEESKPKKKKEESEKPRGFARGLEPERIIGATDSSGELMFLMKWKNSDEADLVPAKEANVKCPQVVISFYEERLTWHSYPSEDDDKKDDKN
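AlphaScreen: HP1-beta (50 nM) preformed 30 min with biotin-H3(1-18)K9me3 peptide (50 nM) in PBS pH 7.4, 0.01% Tween-20. Compound added for 30 min at RT, then streptavidin donor/nickel chelate acceptor beads (10 ug/mL) for 30 min.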
Six1-Eya2 blk = Six1/Eya2 interaction inhibition. Q15475+O00167. AlphaScreen GST-Six1/His-Eya2 binding, biochemical; stronger effect = lower value. activity change, % (concentration not given with the values). hit rate 0.56% among 360,000. AID 651725; in the data active = activity change below about -65%; inconclusive = mostly about -30% to -63%; note: % is set by controls: 0 for no effect and ±100 for the full control effect
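GST-Six1 + His-Eya2 (5X stock: 250/500 nM); Tris pH 8.0, 300 mM NaCl, 0.05% BSA, 0.02% Tween 20; GSH donor/Ni acceptor beads; 1 h 37 °C dark; AlphaScreen readout.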
BAZ2B block = blocks human BAZ2B; AID 504333; hit rate 4.4% among 360,000; Q9UIF8; AlphaScreen BAZ2B-H3K14Ac peptide displacement; Potency, µM (series often up to 114 µM), for the others: at the highest dose activity change, negative = inhibition, hits mostly inhibitors; note: potency is the fitted concentration of half-maximal effect; % is set by controls: 0 for no effect and ±100 for the full control effect; nearly all actives have a fitted effect of over 60% in size
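Protein-peptide AlphaScreen: BAZ2B 50 nM, b-H3K14Ac 50 nM, 1x PBS pH 7.4 + 0.01% Tween-20. Preincubation 30 min RT; cpd 30 min RT (top 110 uM); beads 20 min RT, light-protected.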
CtBP-E1A inh = blocks the CtBP interaction with E1A; AlphaScreen GST-E1A/His-CtBP binding, 1536-well; stronger effect = lower value; activity change, % (test concentration not listed); hit rate 0.49% among 340,000; in the data active = activity change below about -65%; inconclusive = mostly about -30% to -63%; note: % is set by controls: 0 for no effect and ±100 for the full control effect
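Homogeneous bead-based format: GST-tagged E1A captured on glutathione donor beads, His-tagged CtBP on nickel acceptor beads; compounds precede bead addition by 2 h at 37 °C.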
G9a inh = G9a (human) methyltransferase inhibition | hit rate 8.8% among 350,000 | Potency, µM (doses to about 102 µM), for inactives: top-dose activity, negative = inhibition, most hits filed as inhibitors | G9a H3K9 monomethylation, AlphaScreen, 2 h | AID 504332 | Q96KQ7; note: potency is the fitted concentration of half-maximal effect; % is set by controls: 0 for no effect and ±100 for the full control effect; nearly all actives have a fitted effect of over 75% in size
Target sequence (Q96KQ7 913-1193 limits assumed): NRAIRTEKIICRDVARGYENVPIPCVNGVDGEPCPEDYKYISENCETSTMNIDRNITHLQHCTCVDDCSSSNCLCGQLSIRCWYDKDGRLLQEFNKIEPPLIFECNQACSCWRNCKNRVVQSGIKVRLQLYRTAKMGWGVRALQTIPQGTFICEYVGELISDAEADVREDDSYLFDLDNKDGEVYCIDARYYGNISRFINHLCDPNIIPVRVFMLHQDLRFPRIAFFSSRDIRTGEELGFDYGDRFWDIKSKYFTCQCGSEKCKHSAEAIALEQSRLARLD
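Using a bead-based AlphaScreen, monomethylated H3K9 product from 2 h room-temperature reactions (G9a 20 nM, peptide 500 nM, SAM 20 uM) was detected with 0.5 ug/mL rabbit anti-H3K9me1 antibody.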
* hit, by the source's call; ? = inconclusive; . = not tested or not shown; [ ] = remark or other dose. A selection: hits, their analogues and other compounds. The true share with any hit is near 10%. Unless noted, calls come from the whole dose curve; as a rule, active = well fitted inhibition curve with a large enough effect; inconclusive = small, poorly fitted or top-dose-only effect; inactive = no such curve, though single readings can be large or run the other way.

SMILES | JMJD2A Tudor | HP1b chromo inh | Six1-Eya2 blk | BAZ2B block | CtBP-E1A inh | G9a inh
CC(C)(O)c1cc(=O)sc2nc3ccccc3n12 | -4% | 35% | -3 | -4% | 0 | -7%[59 µM]
CN1CCN(c2ccc(S(=O)(=O)N3CCCCC3)cc2NC(=O)Cc2c(F)cccc2Cl)CC1 | -24% | -6% | -13 | -7% | -1 | 45µM*
Cn1c2c(c3cnc4cc(Cl)ccc4c31)CNCC2 | -27%[57.1 µM] | 17%[57 µM] | . | . | . | .
COc1ccc(C(=O)Nc2nc3ccccc3s2)cc1OC | -15% | 34% | 2 | 3% | -1 | .
COc1ccc(Nc2cc(C(=O)N3CCc4ccccc4C3)c3ccccc3n2)c(OC)c1 | ? | 4% | -23 | ? | -14 | 18µM*
O=c1oc(-c2cccc([N+](=O)[O-])c2)nc2ccccc12 | -19% | -12% | -22 | -35% | 5 | 45µM*
COC/C=C/C1=CC2=CC(=O)C(C)(OC(=O)c3cnc4ccccc4n3)C(=O)C2=CN1c1ccc(CO)cc1 (configuration not stated) | . | . | . | 10µM* | . | .
Cc1cccc(N2CCN(C(=O)CS(=O)(=O)Cc3nc(-c4ccccc4C)oc3C)CC2C)c1 (configuration not stated) | -32% | 1% | . | ? | . | ?
CCCOc1ccc(Cl)cc1CNc1ccccc1 | 57% | 52% | 13 | 35% | 35 | 206%
COc1ccc(NC(=O)c2c(NCc3ccc(C)o3)sc3c2CCC(C)C3)c(OC)c1 (configuration not stated) | 28µM* | -17% | . | -38% | . | 16µM*
Cc1ccc(CNC(=O)CSc2nc3ccsc3c(=O)n2-c2ccc(Br)cc2)cc1 | -6% | 22% | . | -4% | . | -2%[59 µM]
CC(=O)/C(CN1CCCCC1)=N\O | -8% | 20% | 9 | 8% | 8 | -6%[59 µM]
C#CCOCCOCCOCCNc1nc(N2CCN(C(=O)[C@H](CCCCN)n3cc([C@@H](N)CO)nn3)CC2)nc(N2CCN(C(=O)[C@H](Cc3cc4ccccc4[nH]3)n3cc([C@@H](N)Cc4ccc(O)cc4)nn3)CC2)n1 | . | . | . | 32µM* | . | -4%[12.7 µM]
CCc1ccc(-c2[nH]nc3nc(-c4ccc(OC)cc4)cc(C(=O)NCCCOC)c23)cc1 | -5% | -17% | . | 0% | . | -14%[59 µM]
CC(OC(=O)CCC1CCCCC1)C(=O)Nc1ccc(S(N)(=O)=O)cc1 (configuration not stated) | -16% | 12% | -1 | 7% | -2 | 56µM*
C/C=C/Cn1c(SC)nc2c1c(=O)[nH]c(=O)n2C | -6%[11.4 µM] | 5% | 13 | -3% | 2 | 8.9µM*
CCOc1ccc(NC(=O)Nc2c[nH]c(=O)[nH]c2=O)cc1 | -7% | 41% | . | -5% | . | -5%[59 µM]
Cc1ccc(C(c2sc3nc(-c4ccco4)nn3c2O)N2CCOCC2)cc1 (configuration not stated) | -6% | 35% | . | -1% | . | 12%[59 µM]
Cn1c(=O)c2cc(S(=O)(=O)NC(C(=O)Nc3cccnc3)c3ccccc3)ccc2n(C)c1=O (configuration not stated) | -12% | 43% | -7 | 8% | 4 | 8.9µM*
Cc1cc(N2CCCC2)nc2ccc(NC(=S)NCCCN3CCC(C)CC3)cc12 | -32% | 7% | -5 | . | -5 | 50µM*
CC(=NNC(=S)N1CCC1)c1ccccn1 | 20µM* | 15% | -91* | . | -95* | .
C#CCOCCOCCOCCNc1nc(N2CCN(C(=O)[C@H](CCCCN)n3cc([C@@H](N)CC(C)C)nn3)CC2)nc(N2CCN(C(=O)[C@H](CCCCN)n3cc([C@@H](N)CC(C)C)nn3)CC2)n1 | -35% | 26% | -2 | ? | -13 | ?
C#CCOCCOCCOCCNc1nc(N2CCN(C(=O)C([C@@H](C)CC)n3cc(C(N)COC(=O)C(F)(F)F)nn3)CC2)nc(N2CCN(C(=O)C([C@@H](C)CC)n3cc(C(N)CC(C)C)nn3)CC2)n1 (some centres not stated) | 79µM* | 29% | -3 | . | . | .
COc1ccc(CCNc2ncnc3c2nnn3C)cc1 | -3% | 44% | . | 2% | . | -1%[59 µM]
CCNC(=S)NNC(=O)CSc1nc2ccccc2n1C | 89µM* | 27% | 0 | -11% | -7 | .
SMILES | JMJD2A Tudor | HP1b chromo inh | Six1-Eya2 blk | BAZ2B block | CtBP-E1A inh | G9a inh
CC(=O)c1cccc(CN2CCCC(C(=O)Nc3ccc(-c4ccco4)cc3)C2)c1 (configuration not stated) | ? | 18µM* | -14 | 40µM* | -9 | 10µM*
COc1cc(/C=N/NC(=O)CNC(=O)c2ccncc2)ccc1O | -5% | 35% | 0 | -8% | -1 | .
CCc1ccc(CNC(=O)CCCN2C(=O)c3cccnc3Oc3ccc(Cl)cc32)cc1 | -13% | 29% | . | -1% | . | 6%[59 µM]
Cc1ccc(C)c(CN2C(=O)c3ccccc3S(=O)c3ccc(C(=O)N(C)Cc4ccccc4)cc32)c1 (configuration not stated) | -24% | 18% | . | -22% | . | -8%[59 µM]
CCOc1cc(C(=S)N2CCOCC2)ccc1OC(=O)c1ccccc1 | -34% | -25% | -29 | ? | . | 22µM*
CC(=O)/C=C/c1ccc(C)o1 | 4% | 11% | -16 | -5% | 1 | ?
Cc1nn(Cc2ccccc2)c(C)c1/C=N/NC(=O)CNc1cccc(C(F)(F)F)c1 | -32% | 16% | 4 | -37% | . | 9%[59 µM]
O=C(NCC1CCCO1)c1ccc(-c2cccc(C(F)(F)F)c2)o1 (configuration not stated) | -19% | 33% | 4 | -7% | -14 | 22%
CCOc1ccc(NS(=O)(=O)c2ccc(OCC)c3ncccc23)cc1 | -11% | 6% | -10 | -7% | -16 | 6%
CC1SC(=NC(=O)c2ccncc2)NC1=O (configuration not stated) | -8% | 4% | 5 | -20% | 2 | 40µM*
O=C(N/N=C/c1c(O)ccc2ccccc12)c1ccc[n+](CCO)c1 | 28µM* | 27% | -91* | 13µM* | -90* | ?
O=C(NCc1cccc(Cl)c1)c1cnc(N2CCCCC2)c2ccccc12 | 17% | 64%[57 µM] | . | 27% | . | 46%[59 µM]
O=C(Nc1ccc2cccnc2c1)c1ccc(Br)cc1 | 104% | 126% | 5 | 92% | . | 23%[0.501 µM]
COc1ccc(S(=O)(=O)N2CCC(N3CCCC3)CC2)cc1 | 25µM* | -4% | -3 | 56µM* | 3 | 8.9µM*
Cn1cccc1Cc1nnc(SCC(=O)Nc2ccccc2F)n1-c1ccc(F)cc1 | -29% | 18% | -7 | ? | -4 | 45µM*
CCN(CC)c1ccc(/C=C(/C#N)C(=O)NCc2ccccc2)o1 | -12% | -18% | -4 | -32% | 10 | 11µM*
COc1ccc(NC(=S)Nc2ccc3nc(C)c(C)nc3c2)cc1 | -14% | 8% | -2 | 0% | -5 | 45µM*
CCOC(=O)CC1=NN(c2ccccc2)C(=O)C1=c1sc(=C2SC(C)=C(C)N2CC)c(=O)n1CC | 11% | 15% | 5 | . | -6 | .
COc1cc([N+](=O)[O-])cc(/C=N/N(CCC#N)C(C)=O)c1O | -7% | 11% | 2 | ? | 6 | 45µM*
O=C(O)COc1ccc(/C=C/c2ccc3cccc([N+](=O)[O-])c3n2)cc1 | ? | ? | ? | 56µM* | -22 | 28µM*
Nc1ccc(CSc2ccccc2)cc1 | -31% | -4%[57 µM] | 9 | . | -11 | .
N/C(=N\OC(=O)c1ccccc1[N+](=O)[O-])c1ccccn1 | -20%[57.1 µM] | 9% | 1 | -31% | 2 | 3.2µM*
O=C(Cn1nc(Cc2ccncc2)c2ccccc2c1=O)Nc1cccnc1Cl | 9% | 29% | 9 | 4% | 4 | 19%[59 µM]
